The supplement of paper PMC3898565
Where a name gives a salt, the structure may show the parent alone. ± gives the uncertainty stated by the source.

test system: U87; experiment: cell viability relative to vehicle control; higher = less growth inhibition (less active); conditions: 10 µM; 72 h
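Further: viable cell number estimated from Alamar Blue fluorescence read at 560/90, part of a single-dose primary screen of an FDA-approved drug library.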

Point of comparison: CN1CCN(c2nc3cc(C(F)(F)F)ccc3n3cccc23)CC1, cell viability 111 ± 2%. Against it:
- COc1ccccc1OCC(O)CN1CCN(CC(=O)Nc2c(C)cccc2C)CC1 (stereo not given) [Ranolazine dihydrochloride] — lower, 102.8 ± 0.94%
- COc1cc(C(=O)NC2CCCNC2)cc(OC)c1OC (stereo not given) — lower, 101 ± 4.2%
- NC(N)=Nc1nc(CSCC/C(N)=N/S(N)(=O)=O)cs1 — lower, 98.4 ± 9.8%
- CN(C)CC[C@@H](c1ccc(Br)cc1)c1ccccn1 — lower, 104.1 ± 0.82%
- C#C[C@]1(O)CC[C@H]2[C@@H]3CCC4=CC(=O)CC[C@@H]4[C@H]3CC[C@@]21CC — lower, 105.5 ± 0.58%
- CO[C@H]1O[C@@H]2O[C@@]3(C)CC[C@H]4[C@H](C)CC[C@@H]([C@H]1C)[C@@]24OO3 — within error, 107 ± 2.1%
- CN=C(N)NCCC[C@H](N)C(=O)O [L-Ornithine, N5-[imino(methylamino)methyl]-[CAS]] — lower, 104.9 ± 0.88%
- C[C@]12CCC(=O)C=C1CC[C@@H]1[C@@H]2CC[C@@]2(C)[C@H]1CC[C@]2(O)C(=O)CO — lower, 103.8 ± 0.18%
- O=c1c(O[C@@H]2O[C@H](CO)[C@@H](O)[C@H](O)[C@H]2O)c(-c2ccc(O)c(O)c2)oc2cc(O)cc(O)c12 [Isoquercitrin] — lower, 104 ± 1.7%
- NC(=O)c1cccnc1 — lower, 104.5 ± 1%
- CC1CCN(CCCC(=O)c2ccc(F)cc2)CC1 [Metylperon] — lower, 106 ± 1.2%
- CSc1nc2cc(Cl)c(Oc3cccc(Cl)c3Cl)cc2[nH]1 — lower, 103 ± 2.5%
- Cc1cn([C@H]2C=C[C@@H](CO)O2)c(=O)[nH]c1=O — lower, 105 ± 3%
- CO[C@H]1/C=C/O[C@@]2(C)Oc3c(C)c(O)c4c(c3C2=O)C2=NC3(CCN(CC(C)C)CC3)NC2=C(NC(=O)/C(C)=C\C=C\[C@H](C)[C@H](O)[C@@H](C)[C@@H](O)[C@@H](C)[C@H](OC(C)=O)[C@@H]1C)C4=O — lower, 104 ± 2.1%
- COc1cc(C(=O)NS(=O)(=O)c2ccccc2C)ccc1Cc1cn(C)c2ccc(NC(=O)OC3CCCC3)cc12 — lower, 104 ± 1.1%
- CO[C@H]1/C=C/O[C@@]2(C)Oc3c(C)c(O)c4c(O)c(c(/C=N/N5CCN(C6CCCC6)CC5)c(O)c4c3C2=O)NC(=O)/C(C)=C\C=C\[C@H](C)[C@H](O)[C@@H](C)[C@@H](O)[C@@H](C)[C@H](OC(C)=O)[C@@H]1C — lower, 93.7 ± 1.3%
- CN1CCN(C2=Nc3cc(F)ccc3Cc3ccccc32)CC1 [Fluperlapine] — within error, 106 ± 3.3%
- CN1CCCC(n2nc(Cc3ccc(Cl)cc3)c3ccccc3c2=O)CC1 (stereo not given) — lower, 99 ± 2.2%
- CCN(CC)CC1CCCCN1CC(=O)N1c2ccccc2C(=O)Nc2cccnc21 (stereo not given) — within error, 110 ± 1.9%
- Cc1[nH]cnc1CN1CCc2c(c3ccccc3n2C)C1=O — lower, 93.5 ± 2.2%
- CC(=O)[C@H]1CC[C@H]2[C@@H]3CCC4=CC(=O)CC[C@]4(C)[C@H]3CC[C@]12C — within error, 107 ± 3%
- CN[C@H]1CC[C@@H](c2ccc(Cl)c(Cl)c2)c2ccccc21 [Sertraline] — lower, 34.2 ± 3.8%
- C[C@]12CC[C@@H]3c4ccc(OS(=O)(=O)O)cc4CC[C@H]3[C@@H]1CCC2=O — the same, 110.8 ± 0.43%
- Cc1ccnc2c1NC(=O)c1cccnc1N2C1CC1 [Viramune] — within error, 107 ± 3.4%
- CCc1ccc(CCOc2ccc(CC3SC(=O)NC3=O)cc2)nc1 (stereo not given) — lower, 105 ± 3.6%
- COc1ccc(CC2c3cc(OC)c(OC)cc3CC[N+]2(C)CCC(=O)OCCCCCOC(=O)CC[N+]2(C)CCc3cc(OC)c(OC)cc3C2Cc2ccc(OC)c(OC)c2)cc1OC (stereo not given) — within error, 110 ± 0.2%
- CC(Oc1c(Cl)cccc1Cl)C1=NCCN1 (stereo not given) — within error, 113 ± 11%
- Nc1nc(N)nc(-c2cc(Cl)ccc2Cl)n1 — lower, 95.63 ± 0.69%
- Cc1occc(=O)c1O — lower, 106 ± 1.4%
- Cc1nccn1CC1CCc2c(c3ccccc3n2C)C1=O (stereo not given) [Ondansetron] — lower, 99.8 ± 1.5%
- CNC(=C[N+](=O)[O-])NCCSCc1csc(CN(C)C)n1 — lower, 99.1 ± 1.3%
- CC(=O)O[C@H]1C[C@@H]2CC[C@@H]3[C@H](CC[C@@]4(C)[C@H]3C[C@H]([N+]3(C)CCCCC3)[C@@H]4OC(C)=O)[C@@]2(C)C[C@@H]1N1CCCCC1 — lower, 103.2 ± 0.3%
- CN(C/C=C/C#CC(C)(C)C)Cc1cccc2ccccc12 — lower, 103 ± 1.4%
- CN1[C@@H](CC(=O)c2ccccc2)CCC[C@H]1C[C@H](O)c1ccccc1 — lower, 98.58 ± 0.82%
- c1cnc(N2CCN(Cc3ccc4c(c3)OCO4)CC2)nc1 [Piribedil] — lower, 108.4 ± 0.77%
- CCOC(=O)C1=C(C)NC(C)=C(C(=O)OC)C1c1cccc([N+](=O)[O-])c1 (stereo not given) — lower, 98.9 ± 2.8%
- C=CC1=C(C(=O)O)N2C(=O)[C@@H](NC(=O)/C(=N\O)c3csc(N)n3)[C@H]2SC1 — lower, 107 ± 1.5%
- CC[C@H]1OC(=O)[C@H](C)[C@@H](O[C@H]2C[C@@](C)(OC)[C@@H](O)[C@H](C)O2)[C@H](C)[C@@H](O[C@@H]2O[C@H](C)C[C@H](N(C)C)[C@H]2O)[C@](C)(OC)C[C@@H](C)C(=O)[C@H](C)[C@@H](O)[C@]1(C)O — lower, 107 ± 1.2%
- Cc1cccc(Nc2ccncc2S(=O)(=O)NC(=O)NC(C)C)c1 — higher, 124 ± 2.1%
